The results in this text go back to PubChem BioAssay (NCATS).

Assay [1] in a line: qHTS of pediatric cancer cell lines to identify multiple opportunities for drug repurposing: Primary screen for OHS-50 cells (AID 1347103). Note: nearly all actives have a fitted effect of over 40% in size. Note: potency is the fitted concentration of half-maximal effect. In outline:
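Cells (500-1,000/well) rested 5 h, then received compounds for 48 h; metabolically active cells were measured by CellTiter-Glo luminescence. Final concentrations spanned up to 46 µM (MIPE, 11-point) or 0.59 nM-46 µM (NPC, 8-point) in primary screens, 11-point in follow-ups.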
In general terms: Quantitative high-throughput screening tests each substance at several concentrations.

The nature of assay [2]: qHTS of pediatric cancer cell lines to identify multiple opportunities for drug repurposing: Primary screen for RD cells (AID 1347104). Note: nearly all actives have a fitted effect of over 55% in size. Note: potency is the fitted concentration of half-maximal effect. The method in brief: (§1)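 Cells seeded at 500-1,000 cells/well in growth media, rested 5 hours at 37 degrees C, 5% CO2, then dosed; MIPE compounds at 11-point (from 0.78 nM) and NPC at 8-point (from 0.59 nM) final concentrations. Viability by CellTiter-Glo luminescence after 48 hours.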

Assay [3] in a line: qHTS of pediatric cancer cell lines to identify multiple opportunities for drug repurposing: Primary screen for Rh30 cells (AID 1347107). Note: nearly all actives have a fitted effect of over 75% in size. Note: potency is the fitted concentration of half-maximal effect. The method in brief: (§2)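 Cells (500-1,000/well) in growth media were settled 5 h at 37 degrees C, then given compounds for 48 h. Viability was read as CellTiter-Glo luminescence. Primary runs used MIPE at 11 points (0.78 nM-46 µM) and NPC at 8 points (0.59 nM-46 µM); follow-ups used 11 points.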

The nature of assay [4]: qHTS of pediatric cancer cell lines to identify multiple opportunities for drug repurposing: Primary screen for Rh41 cells (AID 1347108). Note: nearly all actives have a fitted effect of over 70% in size. Note: potency is the fitted concentration of half-maximal effect. In outline: as §1
The nature of assay [5]: qHTS of pediatric cancer cell lines to identify multiple opportunities for drug repurposing: Primary screen for control Hh wild type fibroblast cells (AID 1347106).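 Note: series mostly up to about 46 µM; a drop in luminescence marks cytotoxicity and a rise apparent proliferation; nearly all actives have a fitted effect of over 55% in size.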 In outline:
as §2

Assay [6] in a line: qHTS of pediatric cancer cell lines to identify multiple opportunities for drug repurposing: Confirmatory screen for NB1643 cells (AID 1347109). Note: potency is the fitted concentration of half-maximal effect; nearly all actives have a fitted effect of over 45% in size. In outline: as §2
A short description of assay [7]: qHTS of pediatric cancer cell lines to identify multiple opportunities for drug repurposing: Confirmatory screen for SK-N-MC cells (AID 1347111).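 Note: potency is the fitted concentration of half-maximal effect; cells exposed to compound for 48 h before the readout; nearly all actives have a fitted effect of over 70% in size.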 In outline: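 Metabolically active cells were quantified by ATP-dependent luminescence (CellTiter-Glo, 15 min at room temperature) following 48 h treatment. Cells had been plated at 500-1,000 per well and settled for 5 h beforehand.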

Assay [8] is described as follows: qHTS of pediatric cancer cell lines to identify multiple opportunities for drug repurposing: Confirmatory screen for BT-12 cells (AID 1347112). Note: potency is the fitted concentration of half-maximal effect; nearly all actives have a fitted effect of over 55% in size. The method in brief: as §2
A short description of assay [9]: qHTS of pediatric cancer cell lines to identify multiple opportunities for drug repurposing: Primary screen for MG 63 (6-TG R) cells (AID 1347105). Note: nearly all actives have a fitted effect of over 50% in size. Note: potency is the fitted concentration of half-maximal effect. In outline: as §1

Molecules are shown by their SMILES. Results filed as inconclusive are left out. Activity calls are given as the source filed them. Calls come from the whole dose curve; as a rule, active = well fitted curve in the direction sought with a large enough effect; inconclusive = small, poorly fitted or top-dose-only effect, or another doubt; inactive = no such curve, though single readings can be large; an effect the other way counts as inactive or inconclusive.

Regarding `CCCCCCCCCCCC[N+](C)(C)Cc1ccccc1`, the Potency in [1] is 1.74 µM (active); in assay [2] it was 9.44 µM (active); in assay [3] it was 18.8 µM (active); in assay [4], 21.1 µM (active).

As for `O=c1[nH]sc2cc(Cl)ccc12`, the Potency in [1] is 13.8 µM (active); in [6] it was 8.27 µM (active); in assay [7], 9.27 µM (active); in [8], 16.5 µM (active). The Potency entry in assay [2] and in assay [5] was “inactive” in each case.

On to `C[C@H](CN1CCCC1)C(=O)c1ccc(C(F)(F)F)cc1`, for which the Potency result in assay [1], in assay [2], in assay [5], in assay [3] and in assay [4] was “inactive” each time.

Regarding `CCOC(=O)C1=C(C)NC(C)=C(C(=O)OCC)C1c1ccccc1/C=C/C(=O)OC(C)(C)C`, the Potency was 15.5 µM (active) in [1] and 26.6 µM (active) in assay [9]. The Potency entry in [5] and in assay [3] was “inactive” each time.

With `O=C(COCCOCCOCC(=O)Nc1c(I)cc(I)c(C(=O)O)c1I)Nc1c(I)cc(I)c(C(=O)O)c1I`, the Potency result in assay [2], in [9], in assay [5] and in assay [3] was “inactive” each time.

Regarding `CCOC(=O)C(=O)CCCCCCl`, the Potency entry in [1], in [2], in assay [3] and in assay [4] was “inactive” throughout.

For `CC(C)(C)c1nnc(NS(=O)(=O)c2ccccc2)s1`, the Potency entry in assay [1], in assay [2], in assay [5], in assay [3] and in assay [4] was “inactive” each time.

Take `O=C(O)CCCC[P+](c1ccccc1)(c1ccccc1)c1ccccc1`: the Potency entry in assay [2], in assay [9], in [5], in [3] and in [4] was “inactive” in each case.

Turning to `O=C(CCCl)NCCc1ccccc1`, the Potency entry in assay [2], in assay [9], in [5], in assay [3] and in assay [4] was “inactive” throughout.

In the case of `COc1ccccc1N1CCN(CC(O)COc2cc(OC)c(OC)c(OC)c2)CC1` (stereo unspecified), the Potency result in assay [2], in [9], in assay [5], in assay [3] and in [4] was “inactive” in each case.

For the molecule `O=C(CS(=O)Cc1ccco1)NC/C=C\COc1cc(CN2CCCCC2)ccn1` (stereo unspecified), the Potency result in assay [2], in assay [9], in assay [5], in [3] and in assay [4] was “inactive” each time.

As for `COC(=O)CCCCC(CCSS/C(CCO)=C(\C)N(C=O)Cc1cnc(C)nc1N)SC(C)=O` (stereo unspecified), the Potency result in assay [2], in assay [9], in assay [5], in [3] and in assay [4] was “inactive” each time.

Turning to `O=C1Nc2cc(Cl)ccc2Oc2ccccc21`, the Potency entry in [2], in assay [9], in assay [5], in assay [3] and in assay [4] was “inactive” throughout.

Turning to `c1ccc2occc2c1`, the Potency result in assay [2], in assay [9], in [5], in assay [3] and in assay [4] was “inactive” each time.

Take `CCCC(=O)Nc1ccc(O)c(C(C)=O)c1`: the Potency result in assay [2], in [9], in [5], in [3] and in assay [4] was “inactive” in each case.

As to `CC(C)C[C@H](NC(=O)CNC(=O)[C@H](Cc1ccc(O)cc1)NC(=O)[C@H](CO)NC(=O)[C@H](Cc1c[nH]c2ccccc12)NC(=O)[C@H](Cc1cnc[nH]1)NC(=O)[C@@H]1CCC(=O)N1)C(=O)N[C@@H](CCCN=C(N)N)C(=O)N1CCC[C@H]1C(=O)NCC(N)=O` (stereo in doubt), the Potency entry in assay [2], in assay [9], in assay [5], in [3] and in assay [4] was “inactive” each time.

For the molecule `O=C(c1ccco1)N1CCNCC1`, the Potency result in assay [2], in assay [9], in [5], in assay [3] and in assay [4] was “inactive” throughout.

As for `CN1C(CSCC(F)(F)F)Nc2cc(Cl)c(S(N)(=O)=O)cc2S1(=O)=O` (stereo unspecified), the Potency entry in [2], in assay [9], in [5], in assay [3] and in assay [4] was “inactive” in each case.

Turning to `CCC[C@H](N[C@@H](C)C(=O)N1[C@H](C(=O)O)C[C@@H]2CCCC[C@@H]21)C(=O)OCC`, the Potency entry in assay [2], in [9], in assay [5], in assay [3] and in assay [4] was “inactive” in each case.

`O=C(C1CCCCC1)N1CC(=O)N2CCCc3ccccc3C2C1` (stereo unspecified): the Potency result in assay [2], in [9], in assay [5], in assay [3] and in assay [4] was “inactive” each time.

On to `C[N+]1(CC2COC(c3ccccc3)(c3ccccc3)O2)CCCCC1` (stereo unspecified), for which the Potency result in assay [2], in assay [9], in assay [5], in assay [3] and in assay [4] was “inactive” throughout.

Regarding `c1ccc2c(c1)CCc1ccccc1N2`, the Potency entry in assay [2], in assay [9], in [5], in assay [3] and in [4] was “inactive” each time.

Take `c1ccc(C(O[C@H]2CCCN(CCc3ccc4c(c3)OCO4)C2)c2ccccc2)cc1`: the Potency entry in [2], in [9], in [5], in [3] and in assay [4] was “inactive” each time.

Turning to `O=C(OCC(O)CO)c1ccccc1Nc1ccnc2c(C(F)(F)F)cccc12` (stereo unspecified), the Potency entry in assay [2], in assay [9], in assay [5], in [3] and in [4] was “inactive” each time.

Take `C[C@@H](C1=C(CCN(C)C)Cc2ccccc21)c1ccccn1`: the Potency result in assay [2], in assay [9], in assay [5], in assay [3] and in assay [4] was “inactive” throughout.

Take `C[C@@H]1C[C@H]2[C@@H]3CCC4=CC(=O)C=C[C@]4(C)[C@@]3(F)[C@@H](O)C[C@]2(C)[C@@]1(O)C(=O)COC(=O)c1ccncc1`: the Potency result in assay [2], in assay [9], in assay [5] and in assay [3] was “inactive” throughout.

Take `COc1cc2c(cc1OC)C(=O)CC2`: the Potency entry in assay [2], in assay [9], in assay [5], in assay [3] and in assay [4] was “inactive” in each case.

`CCCCCC[C@@H](CCC)C(=O)O`: the Potency entry in assay [2], in assay [9], in assay [5], in assay [3] and in assay [4] was “inactive” each time.

Consider `CCOc1ccccc1OCC1CNCCO1` (stereo unspecified), for which the Potency entry in assay [2], in assay [9], in [5], in assay [3] and in assay [4] was “inactive” in each case.
